This is part of a sample that, as a whole, favours compounds with a hit. Of some 83,000 tested, about 20% had one in any assay.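 Values shown are percent growth following 48 h exposure of cells in 96-well plates to a single concentration of compound; below 10 was considered active.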 The source made the active and inactive calls.
Columns and labels:
Assay in all cases: NCI-60 one-dose screen, 48 h (100 = growth as untreated, 0 = no growth, -100 = all killed)
Details in all cases: 10 µM unless noted
[1] = system: NCI-H23 lung
[2] = system: NCI-H226 lung
[3] = system: NCI-H322M lung
[4] = system: HOP-62 NSCLC
[5] = system: NCI-H460 lung
[6] = system: HOP-92 NSCLC
[7] = system: NCI-H522 lung
[8] = system: A549/ATCC NSCLC
[9] = system: 786-0 renal
[10] = system: COLO 205 colon

Measured: growth

CC(C)(C)c1cc(C=Nc2cccc(C(F)(F)F)c2)c(O)c(C(C)(C)C)c1
inactive: [1] 88.5% | [2] 91.4% | [3] 95.3% | [4] 95.7% | [5] 107% | [6] 90.9% | [7] 73.5% | [8] 84.1% | [9] 107% | [10] 119%

C=C(CO)[C@@H]1CC[C@]2(COC3CCCCO3)CC[C@]3(C)[C@H](CC[C@@H]4[C@@]5(C)C=C(C=O)C(=O)C(C)(C)[C@@H]5CC[C@]43C)[C@@H]12 (stereo not given in full)
active: [1] -63.6% | [2] -54.3% | [3] -22.6% | [4] -86.8% | [5] -73.1% | [6] -92.5% | [7] -80.5% | [8] -77.4% | [9] -91.2% | [10] -60.2%

CC(CN)[C@@H]1CC[C@]2(CO)CC[C@]3(C)[C@H](CC[C@@H]4[C@@]5(C)CCC(N)C(C)(C)[C@@H]5CC[C@]43C)[C@@H]12 (stereo not given in full)
inactive: [2] 85.2% | [3] 48.8% | [6] 70.9% | [10] 32.8%
active: [1] -29.1% | [4] -48.1% | [5] -80% | [7] -50.4% | [8] -89.3% | [9] -63.1%

C[C@@H](CO)[C@@H]1CC[C@]2(C(=O)N3CCN(C)CC3)CC[C@]3(C)[C@H](CC[C@@H]4[C@@]5(C)CC[C@H](O)C(C)(C)[C@@H]5CC[C@]43C)[C@@H]12
inactive: [1] 78.5% | [2] 81.4% | [3] 99.7% | [4] 116% | [5] 49.4% | [6] 47.7% | [7] 74.1% | [8] 88.6% | [9] 74% | [10] 90.2%

COc1ccccc1NC(=O)c1ccc(/C=C/C(=O)c2nccn2C)cc1
active: [1] -35.7% | [3] -93.4% | [4] -49.5% | [5] -43.5% | [6] -24.3% | [7] -44.8% | [8] -0.305% | [9] -48.4% | [10] -53.1%
inactive: [2] 24.6%

COc1cc2oc(-c3cccc(NC(=O)c4ccc5c(c4)OCO5)c3)cc(=O)c2c(OC)c1OC
inactive: [1] 52.9% | [2] 65.7% | [3] 43.5% | [4] 54.4% | [5] 27.2% | [7] 36.7% | [8] 51.3% | [9] 19.5% | [10] 68.1%
active: [6] -6.11%

CCC/C(=N\NC(N)=O)C(OC)OC
inactive: [1] 99.9% | [2] 108% | [3] 109% | [4] 109% | [5] 109% | [6] 68.4% | [7] 79.9% | [8] 93.6% | [9] 99.4% | [10] 110%

COc1ccc(/C(C)=C(\c2ccc(Cl)cc2)c2ccc(OCCN3CCCC3)cc2)cc1
active: [5] 2.86% | [9] -31.6% | [10] -29.9%
inactive: [1] 58.8% | [2] 85% | [3] 49.6% | [4] 59.2% | [6] 56.4% | [7] 69.9% | [8] 25.5%

CCn1cc(C(=O)NN=C2CCCCCC2)c(=O)c2ccc(C)nc21
inactive: [1] 89.5% | [2] 82% | [3] 88.7% | [4] 94.8% | [5] 92.4% | [6] 80.7% | [7] 75.3% | [8] 82.6% | [9] 87.2% | [10] 97.8%

COc1ccc(C/C(C)=C(\c2ccc(O)cc2)c2ccc(OCCN3CCCC3)cc2)cc1
inactive: [1] 105% | [2] 113% | [3] 99.2% | [4] 102% | [5] 113% | [6] 104% | [7] 97.5% | [8] 98% | [9] 100% | [10] 111%

O=C(NCc1ccc2c(c1)OCO2)NCC1CCCC(CNC(=O)NCc2ccc3c(c2)OCO3)C1 (stereo not given)
inactive: [1] 99.7% | [2] 100% | [3] 108% | [4] 102% | [5] 101% | [6] 103% | [7] 89.4% | [8] 96.9% | [9] 97.6% | [10] 119%

Cc1nc2sc(C(=O)Nc3cccc(Cl)c3)c(N)c2cc1C(O)c1ccccc1 (stereo not given)
inactive: [1] 32% | [2] 54.1% | [3] 60.2% | [4] 45.3% | [6] 77.2% | [8] 21.1% | [9] 36.8% | [10] 20.8%
active: [5] 6.05% | [7] 3.93%

CN1CCN(CCCOc2ccc3ncnc(Nc4ccc(Oc5cccc(F)c5)c(Cl)c4)c3c2)CC1
inactive: [1] 50.8% | [2] 88.4% | [3] 22.1% | [4] 48.7% | [6] 31.4% | [7] 22% | [8] 21.1%
active: [5] -62.8% | [9] -3.9% | [10] -37%

CCOC(=O)CSc1nc2sc3c(c2c(=O)n1-c1ccc([N+](=O)[O-])cc1)CCCCC3
inactive: [1] 74.5% | [2] 98.8% | [3] 77.2% | [4] 47.7% | [5] 48.1% | [6] 80.3% | [7] 68.8% | [8] 66.1% | [9] 71.3% | [10] 82.8%

O=C(/C=C/c1ccccc1)Nc1ncc(Cc2ccccc2)s1
active: [5] 2.22% | [7] -4.58% | [10] 8.42%
inactive: [1] 24.8% | [2] 60.3% | [3] 31.4% | [4] 13.7% | [6] 85.7% | [8] 22.1% | [9] 24.5%

Brc1ccc(-c2cnc3nonc3n2)cc1
inactive: [1] 68% | [2] 100% | [3] 94% | [4] 105% | [5] 96.7% | [6] 86.9% | [7] 66% | [8] 91.9% | [9] 84.2% | [10] 71.3%

CCn1cc(CNc2ccc(C(=O)Nc3cc4cc(OC)c(OC)cc4c(C)n3)cc2)c(C)n1
active: [1] 9.61% | [7] -10.1%
inactive: [2] 20.5% | [3] 85.1% | [4] 12.8% | [5] 58.1% | [6] 78.6% | [8] 29.5% | [9] 70.9% | [10] 28.9%

O=c1ccc2nc(C(F)(F)F)nn(-c3ccccc3)c-2c1
active: [7] -56% | [10] -70.7%
inactive: [1] 67.7% | [2] 77.7% | [3] 99.8% | [4] 69% | [5] 97.3% | [6] 35.2% | [8] 93% | [9] 22.2%

C=CC1(C)C(O[Si](C)(C)C(C)(C)C)CC2C3OC(=O)NC31c1cccc3c1[C@H](C(=O)N3C)C2(C)C (stereo not given in full)
inactive: [1] 59.7% | [2] 66.7% | [3] 78.3% | [4] 85.5% | [5] 44.7% | [6] 29.4% | [7] 44.1% | [8] 41.7% | [9] 73.6% | [10] 40.8%

O=C1c2cccnc2C(=O)c2c1c(C(=O)OCCCN1CCCCC1)c1ccccn21
active: [1] -48.5% | [2] -18.4% | [3] -18.1% | [4] -31.9% | [5] -63.3% | [6] -8.21% | [7] -80% | [8] -63.8% | [9] -62.6% | [10] -79%

Cn1ccnc1C(=O)/C=C/c1ccc(C(=O)Nc2ccc(F)cc2)cc1
active: [4] 5.2% | [5] -44.5% | [7] 7.55% | [9] -35.2%
inactive: [1] 15.9% | [2] 13.8% | [3] 11% | [6] 11.1% | [8] 10.8% | [10] 25.8%
